Compound activity: PubChem BioAssay, National Center for Advancing Translational Sciences (NCATS)
A selection: hits, their analogues and other compounds. The true share with any hit is near 19%.
DT40 TDP1 no CPT – qHTS for Inhibitors of human tyrosyl-DNA phosphodiesterase 1 (TDP1): qHTS in cells in absence of CPT; Potency, µM (series often up to 46.2 µM), usual class: inhibitors; AID 686978, 2013; 420,000 tested, 15% active; DT40 Tdp1-/- hTDP1 cells, no CPT, ATP luminescence, 48 h; also: nearly all actives have a fitted effect of over 55% in size
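Chicken DT40 Tdp1-/- cells stably complemented with human TDP1 were seeded at 400 cells/well with DMSO in place of 20 nM camptothecin. After compound pinning, cells grew at least 48 hr at 37 °C; viability read by CellTiter-Glo luminescence.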
HT1080 IDH1KD tx – qHTS for induction of synthetic lethality in tumor cells producing 2HG: qHTS for the HT-1080-IDH1KD cell line | AID 686971, 2013 | Potency, µM (doses to about 46.1 µM), usual class: cytotoxic | 360,000 tested, 2% active | HT-1080 IDH1 knockdown viability, ATP luminescence, 48 h
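Knockdown cells (IDH1KD HT-1080) received compounds 2 h after plating at 750 cells/well and were kept 48 h at 37 °C in 5% FBS RPMI. A CellTiter-Glo luminescence read gave % activity for curve fitting.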
HT1080-NT tox – qHTS for induction of synthetic lethality in tumor cells producing 2HG: qHTS for the HT-1080-NT fibrosarcoma cell line; HT-1080-NT fibrosarcoma viability, CellTiter-Glo ATP luminescence, 48 h; Potency, µM (top dose mostly 46.1 µM), hits mostly cytotoxic; 360,000 tested, 1.6% active;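 also: NT is the 2HG producing partner of a matched IDH1 knockdown line; nearly all actives have a fitted effect of over 55% in size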
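Fibrosarcoma NT cells, 750 per well in 5% FBS RPMI, were exposed to compound for 48 hours. Viability: CellTiter-Glo luminescence.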
DT40 TDP1 CPT – qHTS for Inhibitors of human tyrosyl-DNA phosphodiesterase 1 (TDP1): qHTS in cells in presence of CPT; chicken DT40 Tdp1-/-;hTDP1 cells + 20 nM CPT, ATP luminescence, 48 h; Potency, µM (highest dose often 46.2 µM), hits mostly inhibitors; 420,000 tested, 12% active; AID 686979, 2013; also: nearly all actives have a fitted effect of over 55% in size
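Chicken DT40 Tdp1-/- cells complemented with human TDP1, 400 cells/well, exposed to compounds plus 20 nM camptothecin for at least 48 h at 37 C; viability read as ATP content by CellTiter-Glo luminescence.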
KB-V1 cytotox – qHTS assay for MDR1-selective chemotherapeutics: Primary screen using the drug-selected MDR subline cells KB-V1 | Potency, µM (doses to about 46.1 µM), actives largely listed as cytotoxic | 400,000 tested, 3.4% active | KB-V1 MDR cells viability, CellTiter-Glo, 72 h; also: nearly all actives have a fitted effect of over 60% in size
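KB-V1, DMEM (no phenol red) + 10% FBS; cpd pin-transferred, titration series; 72 h, 37 degrees C; CellTiter-Glo, luminescence. Data normalized, curve-fit.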
KB-3-1 cytotox – qHTS assay for MDR1-selective chemotherapeutics: Primary screen using the parental adenocarcinoma cell KB-3-1; KB-3-1 viability, CellTiter-Glo ATP luminescence, 72 h; Potency, µM (highest dose often 46.1 µM), usual class: cytotoxic; 400,000 tested, 1.4% active; also: nearly all actives have a fitted effect of over 60% in size
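Parental KB-3-1 adenocarcinoma cells in phenol-red-free DMEM with 10% FBS were pin-treated with compounds at several concentrations, incubated 72 h at 37 °C, and viability read by CellTiter-Glo luminescence; concentration-effect curves were fitted after normalization.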
Of the large screens only hits and unclear results are named; the others gave an inactive call. Calls follow the shape of the dose curve; as a rule, active = well fitted curve in the direction sought with a large enough effect; inconclusive = small, poorly fitted or top-dose-only effect, or another doubt; inactive = no such curve, though single readings can be large; an effect the other way counts as inactive or inconclusive.

COCCn1nnnc1C(c1ccccc1)N1CCN(c2ccccc2)CC1 (stereo not drawn)	none
O=C(NC1CCCCCC1)C1c2ccccc2C(=O)N1Cc1ccco1 (stereo not drawn)	KB-V1 cytotox 21µM
Cc1ccc2nc(N(Cc3cccnc3)C(=O)Cc3ccccc3)sc2c1	none (no result: HT1080 IDH1KD tx, HT1080-NT tox, KB-V1 cytotox, KB-3-1 cytotox)
CC(C(=O)Nc1ccccc1)C(=O)Nc1ccccc1	none
CCCNC(=O)c1cc(C2CCCN(S(=O)(=O)c3cccc4cccnc34)C2)on1 (stereo not drawn)	DT40 TDP1 no CPT inconclusive, DT40 TDP1 CPT 16.4µM
COc1cccc(C(c2nnnn2C2CCCCC2)N2CCN(C/C=C/c3ccccc3)CC2)c1OC (stereo not drawn)	DT40 TDP1 no CPT 13µM, HT1080 IDH1KD tx inconclusive, HT1080-NT tox inconclusive, DT40 TDP1 CPT 16µM, KB-V1 cytotox inconclusive, KB-3-1 cytotox inconclusive
COc1ccc(C2NC(=S)N(c3ccccc3)C(C)=C2C(=O)Nc2ccccc2)cc1 (stereo not drawn)	none
COc1cccc(OCCSc2nc3ccccc3c(=O)[nH]2)c1	DT40 TDP1 no CPT 21µM
O=C(CCl)Nc1ccccc1C(=O)NCc1ccccc1	DT40 TDP1 no CPT inconclusive, HT1080 IDH1KD tx inconclusive, DT40 TDP1 CPT 23µM, KB-V1 cytotox inconclusive, KB-3-1 cytotox inconclusive
COc1ccc(C)cc1NC(=O)C1CCN(C(=O)Cc2ccccc2)CC1	none
Cc1ccc(Cn2ncc3c(N4CCN(CC#N)CC4)ncnc32)cc1	DT40 TDP1 no CPT inconclusive
Cn1c(C(=O)N2CCN(c3ccc(Cl)cc3)CC2)cc2c(=O)[nH]c3ccccc3c21	DT40 TDP1 no CPT 21µM, DT40 TDP1 CPT inconclusive
CN1C=CC(=O)[C@@H](OC(=O)Nc2ccc(Br)cc2)[C@H]1c1ccccc1Br	DT40 TDP1 no CPT 14.6µM, DT40 TDP1 CPT inconclusive
Cc1cc(C)c(C(=O)Cn2cnc3cc([N+](=O)[O-])ccc3c2=O)cc1C	DT40 TDP1 no CPT 18µM, DT40 TDP1 CPT inconclusive
COc1ccccc1Oc1ccc(NC(=O)Cc2ccccc2)cc1	none
Cc1cc(-c2cc(-c3ccccc3)on2)nc(NCC2CC2)n1	KB-V1 cytotox inconclusive
OCCn1c(SCCOc2ccccc2F)nc2ccccc21	DT40 TDP1 no CPT inconclusive
COc1ccc(C2=NN(c3ccccc3)C(c3cn(CCC(=O)O)nc3-c3ccccc3)C2)cc1 (stereo not drawn)	none
COc1ccc(OCCN2CCN(C(=O)c3ccc(OC)c(OC)c3)CC2)cc1	KB-V1 cytotox inconclusive
COC(=O)c1cccc(Nc2nc(-c3cccnc3)nc3ccccc23)c1	DT40 TDP1 no CPT 9.2µM, DT40 TDP1 CPT inconclusive, KB-V1 cytotox inconclusive
O=C(Nc1nnc(S(=O)(=O)N2CCCc3ccccc32)s1)c1ccc(Cl)cc1	DT40 TDP1 no CPT 18µM, DT40 TDP1 CPT inconclusive, KB-3-1 cytotox inconclusive (no result: HT1080 IDH1KD tx, HT1080-NT tox)
CC(=O)N1N=C(c2ccncc2)CC1c1ccccc1O (stereo not drawn)	KB-3-1 cytotox inconclusive
O=C(c1cccs1)N1CCc2ccccc21	KB-V1 cytotox inconclusive
O=C1C(Cl)=C(NS(=O)(=O)c2ccc([N+](=O)[O-])cc2)C(=O)c2ccccc21	DT40 TDP1 no CPT 8.2µM, HT1080 IDH1KD tx inconclusive, HT1080-NT tox inconclusive, DT40 TDP1 CPT 10µM, KB-V1 cytotox inconclusive, KB-3-1 cytotox inconclusive
Cc1ccc2c(c1)N(CC(=O)OC(CC(C)C)C(=O)NC1CCCC1)C(=O)CO2 (stereo not drawn)	DT40 TDP1 no CPT inconclusive, DT40 TDP1 CPT inconclusive, KB-V1 cytotox 3.66µM
COc1ccc(-c2nnc(NC(=O)c3ccc(S(=O)(=O)N(C)CC4CCCO4)cc3)o2)c(OC)c1 (stereo not drawn)	DT40 TDP1 no CPT inconclusive, DT40 TDP1 CPT inconclusive, KB-V1 cytotox 5.8µM
C=CCSC1=C(C#N)C(c2ccccc2Cl)C(C(=O)c2cccs2)C(O)(C(F)(F)F)N1 (stereo not drawn)	DT40 TDP1 no CPT 16µM, DT40 TDP1 CPT inconclusive, KB-V1 cytotox 16µM, KB-3-1 cytotox inconclusive
O=C(COC(=O)c1ccc(O)cc1)Nc1ccc2c(c1)OCCO2	DT40 TDP1 no CPT 3.26µM, DT40 TDP1 CPT 10.3µM
O=C(c1cccs1)N1CCCc2cc(NS(=O)(=O)c3ccc(F)cc3F)ccc21	DT40 TDP1 no CPT 9.2µM, DT40 TDP1 CPT 21µM (no result: HT1080 IDH1KD tx, HT1080-NT tox)
CC1(NC(=O)CCc2ccccc2)CCN(CCCc2ccccc2)C1=O (stereo not drawn)	DT40 TDP1 no CPT inconclusive, DT40 TDP1 CPT 15µM, KB-3-1 cytotox inconclusive
COc1cccc(-c2cnc3c(NC(C)=O)cc(-c4cccc(C(=O)NCCO)c4)cn23)c1	DT40 TDP1 no CPT inconclusive, DT40 TDP1 CPT 16µM
NC(=O)c1ccsc1NC(=O)COC(=O)Cc1ccc(F)cc1	DT40 TDP1 no CPT inconclusive
CCCC(=O)Nc1ccc(C(=O)/C=C/c2ccc(SC)cc2)cc1	DT40 TDP1 no CPT 18µM, HT1080 IDH1KD tx inconclusive, HT1080-NT tox inconclusive, DT40 TDP1 CPT 13µM, KB-3-1 cytotox inconclusive
COc1ccc(C(=O)Nn2c(CC(C)C)nc3cc(Cl)ccc3c2=O)c(OC)c1	DT40 TDP1 no CPT 20.6µM, DT40 TDP1 CPT inconclusive
O=C(NCC1CCCO1)c1cccc(S(=O)(=O)Nc2ccccc2Cl)c1 (stereo not drawn)	none
